FLuc modulator: qHTS profiling assay for firefly luciferase inhibitor/activator using purifed enzyme and Km concentrations of substrates (counterscreen for miR-21 project). Luciferin 4-monooxygenase (Photinus pyralis), P08659. purified FLuc, Km substrates, luminescence inhibition. Potency, µM (series often up to 57.5 µM), most hits filed as inhibitors. 360,000 tested, 6.9% active. AID 588342, 2011; further: nearly all actives have a fitted effect of over 55% in size
Target sequence (P08659 whole entry, looked up): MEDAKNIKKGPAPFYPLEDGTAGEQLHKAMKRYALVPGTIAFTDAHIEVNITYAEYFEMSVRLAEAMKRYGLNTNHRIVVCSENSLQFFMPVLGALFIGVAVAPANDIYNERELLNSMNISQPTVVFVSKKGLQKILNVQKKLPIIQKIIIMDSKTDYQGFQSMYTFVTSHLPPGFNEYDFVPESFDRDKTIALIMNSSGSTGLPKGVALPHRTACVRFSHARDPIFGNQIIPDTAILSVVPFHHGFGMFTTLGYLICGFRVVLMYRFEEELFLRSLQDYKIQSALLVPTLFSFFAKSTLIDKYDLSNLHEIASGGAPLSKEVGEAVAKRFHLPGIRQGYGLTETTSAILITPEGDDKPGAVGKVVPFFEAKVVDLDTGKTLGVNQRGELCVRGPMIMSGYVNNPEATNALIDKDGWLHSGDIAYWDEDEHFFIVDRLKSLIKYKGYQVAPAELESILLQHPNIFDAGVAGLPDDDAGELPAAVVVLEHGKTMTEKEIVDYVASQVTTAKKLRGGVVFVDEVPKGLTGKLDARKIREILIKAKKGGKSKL
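Purified P. pyralis luciferase (10nM final) with 10uM D-luciferin and 10uM ATP (Km levels) in 50mM Tris acetate pH 7.5, 10mM Mg acetate, 0.01% Tween-20, 0.05% BSA; qHTS 6-point titration, ~60 µM downward; luminescence read.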
SMN2 splice up: qHTS Assay for Enhancers of SMN2 Splice Variant Expression. AID 1458, 2008. Potency, µM (doses to about 46.1 µM), hits mostly activators. HEK293 SMN2-luciferase splicing reporter, luminescence, 30-36 h. 210,000 tested, 2.8% active; further: nearly all actives have a fitted effect of over 55% in size
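HEK293 cells carry an SMN2 […]–luciferase reporter in which exon 7 inclusion puts luciferase in frame. Cells were plated 10-12 h before compound addition, then incubated 30-36 h at 37C. ONE-Glo luminescence was read; sodium butyrate at 4.5 mM final served as control.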
NPC1 promoter act: qHTS Assay for NPC1 Promoter Activators; Huh7 NPC1 promoter luciferase reporter, 24 h; Potency, µM (titrated, usually from 9.22 µM), most hits filed as activators; 320,000 tested, 2.4% active; further: nearly all actives have a fitted effect of over 60% in size
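Readout is luciferase luminescence, reflecting NPC1 promoter activation in stably transfected Huh7 cells after 24 h compound exposure at 37 °C in reduced-serum medium with 10% FBS.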
Luc counter: Counterscreen for Luciferase (Kinase-Glo TM) Inhibition | Luciferin 4-monooxygenase (Photuris pensylvanica), Q27757 | Kinase-Glo luciferase, ATP luminescence, 8 min | Potency, µM (series often up to 38.3 µM), actives largely listed as inhibitors | 200,000 tested, 0.28% active; further: nearly all actives have a fitted effect of over 60% in size
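Inhibition of Kinase-Glo luciferase light generation was assessed at 10 uM ATP in pH 7.2 imidazole buffer, with luminescence measured after eight minutes at ambient temperature.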
ELG1 genotoxic: qHTS screen for small molecules that induce genotoxicity in human embryonic kidney (HEK293T) cells expressing luciferase-tagged ELG1; HEK293T ELG1-luciferase reporter, luminescence, 16 h; Potency, µM (highest dose often 46 µM), actives largely listed as activators; 330,000 tested, 1.3% active; AID 504466, 2011; further: nearly all actives have a fitted effect of over 60% in size
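Luminescence read-out: rising ELG1-luciferase signal, reflecting elevated ELG1 protein under genetic stress, flags genotoxic compounds. Cells were treated for 16 hr at 37 °C before ONE-Glo detection.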
Rab9 promoter act: qHTS Assay for Rab9 Promoter Activators. Huh7 Rab9 promoter-luciferase reporter, luminescence, 24 h. Potency, µM (titrated, usually from 9.22 µM), hits mostly activators. 320,000 tested, 2.8% active; further: nearly all actives have a fitted effect of over 60% in size
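Rab9 promoter-driven luciferase in stably transfected Huh7 cells; 1500 cells/well rested 2 h, exposed to compound in DMSO for 24 h at 37 °C, 5% CO2. Luminescence read 10 min after adding luciferase reagent at ambient temperature.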
A number is an active result; i = inactive; ? = inconclusive; nt = not tested or not shown; [ ] = remark or other dose. In the library only some 7.5% were active in any assay of this set; here they are far more common. The call rests on the fitted dose curve; in most records, active means well fitted curve in the direction sought with a large enough effect; inconclusive means small, poorly fitted or top-dose-only effect, or another doubt; inactive means no such curve, though single readings can be large; an effect the other way counts as inactive or inconclusive.

SMILES | FLuc modulator | SMN2 splice up | NPC1 promoter act | Luc counter | ELG1 genotoxic | Rab9 promoter act
Cc1ccccc1-c1cc(C(=O)NCc2ccc3c(c2)OCO3)n(CC2CC(c3cccnc3)=NO2)n1 (stereo not given) | i | nt | i | nt | i | i
O=C(Cc1sc(-c2ccccc2)nc1-c1ccccc1)Nc1ccccc1 | i | i | i | i | i | i
CCOC(=O)N1CCN(S(=O)(=O)N2CCCC(C(=O)NCCc3ccc(C)cc3)C2)CC1 (stereo not given) | i | nt | i | nt | i | i
O=c1c(Br)c(Br)cnn1-c1ccccc1 | i | i | i | i | i | i
O=C(Nc1ccccn1)c1cc(-c2ccc(Cl)s2)nc2ccccc12 | ? | nt | i | nt | i | i
N#CCc1nc(CSc2nc3ccccc3o2)cs1 | 24µM | i | ? | i | ? | ?
COc1cccc(/C=C2\SC(N3CCCC(C)C3)=NC2=O)c1OC (stereo not given) | 5.4µM | nt | ? | nt | ? | ?
COC(=O)C(C)Oc1ccc(-c2nccc(-c3ccccn3)n2)cc1 (stereo not given) | 19µM | nt | i | nt | i | i
CC(C)C(OC(=O)c1ccccc1)c1nccc2ccccc12 (stereo not given) | 17µM | nt | ? | nt | ? | ?
Nc1c(Cl)ncnc1N/N=C/c1ccncc1 | i | nt | i | nt | i | i
Cc1ccccc1-n1c(C)cc(/C=N/NC(=O)c2ccncc2)c1C | 3.8µM | i | i | i | i | i
CC1=C(C(=O)Nc2ccc(F)cc2F)C2(CCN(C(C)C)CC2)OC1=O | i | nt | nt | nt | nt | nt
Cc1ccccc1N1CCN(c2ccc(NC(=O)C3CCCCC3C(=O)O)cc2)CC1 (stereo not given) | 11µM | i | i | i | i | i
COc1cccc(CN2CCN(Cc3ccc(OC)c(OC)c3)CC2CCO)c1 (stereo not given) | i | nt | i | i | i | i
CC(Nc1ccc2ccccc2c1)C(=O)N/N=C/c1ccncc1 (stereo not given) | i | nt | i | nt | i | i
CCNc1nc(NCC)nc(N/N=C/c2cc(OC)c(OC)c(OC)c2)n1 | ? | nt | i | nt | i | i
Cc1ccc2c(C)c(C(=O)Nc3nnc(C)s3)oc2c1 | i | i | i | i | i | i
O=C(NC1CC(=O)N(c2ccc(Cl)cc2)C1)c1ccc2c(c1)OCO2 (stereo not given) | i | nt | nt | nt | nt | nt
O=C(Nc1cnc2ccccn2c1=O)c1ccc(Cl)cc1Cl | 1.7µM | 1.6µM | 0.32µM | ? | ? | 0.28µM
Nc1cc(Cl)nc(N/N=C/c2ccccc2[N+](=O)[O-])n1 | 23.9µM | ? | ? | i | i | ?
O=C(c1ccco1)N1N=C(c2ccc3nccnc3c2)CC1c1ccccc1 (stereo not given) | 16.9µM | i | i | i | i | i
COc1cccc(C2=NOC(C(=O)NC(C)C)C2)c1 (stereo not given) | i | i | i | i | i | i
COc1ccc(C(C(=O)NC2CCCC2)N(C(=O)c2csnn2)C2CCCC2)cc1 (stereo not given) | i | nt | i | nt | i | i
Cc1cccc(NC(=O)c2cc(-c3cc(C)c(C)cc3O)n[nH]2)c1 | ? | nt | 0.89µM | nt | ? | 0.56µM
C/C=C\C(=O)Nc1cccc(C2=NOC3(C2)C[C@H](C(N)=O)N(C(=O)/C=C/CC)C3)c1 (stereo not given in full) | i | nt | i | nt | i | i
SMILES | FLuc modulator | SMN2 splice up | NPC1 promoter act | Luc counter | ELG1 genotoxic | Rab9 promoter act
CCOc1ccccc1CN(CCc1ccc2c(c1)OCO2)Cc1cc(OC)c(OC)cc1OC | i | i | nt | nt | nt | nt
Cc1cccc(-c2nc(C#N)c(N3CCCCCC3)o2)c1 | 10.7µM | ? | i | i | 16.4µM | i
CCOC(=O)C(=O)N/N=C/c1ccc(F)cc1 | 13µM | nt | i | nt | i | i
COc1cc(NC(=O)/C=C/c2ccccc2[N+](=O)[O-])cc(OC)c1 | 21µM | ? | i | i | i | i
Fc1cccc(/C=N/Nc2ccc3ccccc3n2)c1 | 0.48µM | 2.5µM | 1.1µM | i | ? | ?
COc1ccccc1NC(=S)NNC(=O)c1cc(C)nn1C | ? | i | i | i | i | i
Cc1c(N=Cc2ccc(Cl)o2)c(=O)n(-c2ccccc2)n1C | i | i | i | i | i | i
Cc1cc(-c2ccc(N=Nc3ccc4c(S(=O)(=O)O)cc(S(=O)(=O)O)c(N)c4c3O)c(C)c2)ccc1N=Nc1ccc2c(S(=O)(=O)O)cc(S(=O)(=O)O)c(N)c2c1O | nt | nt | nt | 10µM | nt | nt
Cc1ccc(NC(=O)c2sc3ccccc3c2Cl)nc1 | 0.269µM | 0.631µM | 3.55µM | i | ? | 3.55µM
CCOc1cccc(C(=O)Nc2ccc(S(=O)(=O)Nc3cc(C)on3)cc2)c1 | ? | nt | i | nt | i | i
CC(C)CC(=O)Nc1c2c(nn1-c1cccc(Cl)c1)CS(=O)C2 (stereo not given) | i | nt | i | nt | i | i
COc1ccc(Cc2nc3ccc(C(=O)N(C)CCn4ccnc4)cc3o2)cc1OC | ? | nt | ? | nt | i[9.26 µM] | i
O=C(OCc1cc(=O)n2nc(-c3cccs3)sc2n1)c1ccc(Cl)cc1 | i | nt | nt | nt | nt | nt
O=C(c1cc(-c2cccc(O)c2)on1)N1CCCC1 | 6µM | nt | ? | nt | 7.3µM | ?
CCc1ccc(-c2ccc(C(=O)Oc3ccc(Br)cc3)cc2)nc1 | i | i | nt | nt | nt | nt
OCc1cnc(SCc2ccccc2)n1Cc1ccccc1 | i | i | i | i | i | i
CCOC(=O)Cc1csc(NC(=O)c2ccc(NC(C)=O)cc2)n1 | ? | i | i | i | i | i
CCn1c(SCCOc2ccc(Cl)cc2)nnc1-c1cccs1 | i | i | i | i | i | i
COC(=O)c1ccccc1NC(=O)Nc1nnc(N2CCCCC2C)s1 (stereo not given) | i | i | i | i | i | i
C/C(=N\NC(=O)c1ccccc1)c1ccc(-n2ccnc2)cc1 | i | nt | i | nt | i | i
CC1=C(c2ccc(C)cc2)[N+](=O)C(C)(C)N1[O-] | 9.5µM | nt | i | i | ? | 4µM
Oc1ccc2cccnc2c1 | i | i | i | i | i | i
Cc1cccc(C(=O)Nc2ccc(N3CCN(S(C)(=O)=O)CC3)cc2)c1 | ? | ? | 4.47µM | i | i | 3.98µM
CC(=O)c1ccc(N2CCN(C(=O)c3ccco3)CC2)c(F)c1 | i | 2.82µM | ? | i | ? | ?
O=C(Nc1cccc(NC(=O)c2cccc([N+](=O)[O-])c2)n1)c1cccc([N+](=O)[O-])c1 | i | nt | i | nt | ? | i
Cc1ccc(S(=O)(=O)Nc2cc(Cl)c3oc4c(c3c2)CCCC4)cc1 | ? | i | nt | nt | nt | nt
CCN(CC)c1ccc(NC(=O)c2cncc(Br)c2)cc1 | 17µM | ? | ? | i | i | ?
O=C(Nc1ccc(CN2CCOCC2)cc1)c1ccc(F)cc1 | 21µM | nt | ? | nt | ? | ?
COc1cccc(-c2cc(C(=O)N/N=C/c3ccco3)c3ccccc3n2)c1 | 3.38µM | nt | i | nt | i | i

High-throughput results as filed in PubChem BioAssay.
